Records with an inconclusive call do not appear. Where a call stands in place of a potency, no number is given. A number with no mark means an inactive call. Calls of active or inactive are those of the source. The call rests on the fitted dose curve; in most records, active means well fitted inhibition curve with a large enough effect in the repeat runs; inconclusive means weak or mixed curves; inactive means flat fitted curve, though single readings scatter.
Each molecule was assayed against Voltage-gated inwardly rectifying potassium channel KCNH2 (Homo sapiens) (UniProt Q12809) (assay: Human Ether-a-go-go-Related Gene (hERG) channel small molecule antagonists: fluorescence cell-based qHTS assay (AID 1671200;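 further: hERG-expressing U2OS cells given a thallium stimulus after FluxOR II dye loading; nearly all actives have a fitted effect of over 50% in size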)). Details: hERG-U2OS cells, FluxOR thallium flux fluorescence; series mostly up to 76.8 µM.
Procedure, shortened: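 Kinetic two-minute fluorescence traces, sampled at 1 s, were collected following thallium stimulus of U2OS cells (1000 per well) that had been cultured overnight at 37 C and loaded with FluxOR II.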

Sequence of Voltage-gated inwardly rectifying potassium channel KCNH2 (Homo sapiens) (Q12809 whole entry, looked up): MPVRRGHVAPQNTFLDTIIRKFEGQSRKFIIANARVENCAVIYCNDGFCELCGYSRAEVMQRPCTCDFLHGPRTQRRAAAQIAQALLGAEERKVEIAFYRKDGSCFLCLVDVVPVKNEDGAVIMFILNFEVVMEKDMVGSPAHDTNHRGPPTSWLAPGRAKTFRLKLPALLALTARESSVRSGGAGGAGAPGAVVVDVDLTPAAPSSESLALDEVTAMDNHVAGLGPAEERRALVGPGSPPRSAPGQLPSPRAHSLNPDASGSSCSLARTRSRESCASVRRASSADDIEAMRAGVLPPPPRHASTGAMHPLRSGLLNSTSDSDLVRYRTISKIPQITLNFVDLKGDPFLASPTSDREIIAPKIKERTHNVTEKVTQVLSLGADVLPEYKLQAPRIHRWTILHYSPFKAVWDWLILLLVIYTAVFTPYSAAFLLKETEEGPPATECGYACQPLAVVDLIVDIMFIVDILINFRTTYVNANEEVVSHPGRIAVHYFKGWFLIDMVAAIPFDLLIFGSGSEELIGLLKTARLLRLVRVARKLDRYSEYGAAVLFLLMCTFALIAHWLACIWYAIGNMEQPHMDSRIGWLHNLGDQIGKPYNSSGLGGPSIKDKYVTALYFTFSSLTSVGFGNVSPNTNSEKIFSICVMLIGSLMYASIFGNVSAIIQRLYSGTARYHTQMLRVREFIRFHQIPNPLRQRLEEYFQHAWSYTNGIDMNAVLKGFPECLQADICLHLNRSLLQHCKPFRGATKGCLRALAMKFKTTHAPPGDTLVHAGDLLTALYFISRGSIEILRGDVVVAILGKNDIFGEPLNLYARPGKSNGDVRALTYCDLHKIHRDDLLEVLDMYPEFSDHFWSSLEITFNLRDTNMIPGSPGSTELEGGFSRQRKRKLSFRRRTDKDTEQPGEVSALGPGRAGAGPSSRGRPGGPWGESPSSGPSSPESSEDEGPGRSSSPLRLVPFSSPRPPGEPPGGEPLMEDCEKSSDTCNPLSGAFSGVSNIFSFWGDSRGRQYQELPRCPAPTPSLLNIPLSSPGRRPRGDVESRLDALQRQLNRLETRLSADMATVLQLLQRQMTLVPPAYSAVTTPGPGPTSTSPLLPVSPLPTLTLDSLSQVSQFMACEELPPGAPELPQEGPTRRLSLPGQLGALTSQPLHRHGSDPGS

Row | Compound | Potency | activity change, negative = inhibition
1 | CCC(=O)Nc1ccc(O)cc1 | inactive | –
2 | CC(=O)Oc1cc(C(C)C)c(OCCN(C)C)cc1C | inactive | –
3 | O=c1[nH]cnc2c1ncn2[C@@H]1O[C@H](CO)[C@@H](O)[C@H]1O | inactive | –
4 | N#Cc1ccc(C(c2ccc(C#N)cc2)n2cncn2)cc1 | inactive | –
5 | OCc1ccccc1O | inactive | –
6 | C[C@@H]1CN(c2c(F)c(F)c3c(=O)c(C(=O)O)cn(C4CC4)c3c2F)C[C@H](C)N1 | – | 7.01% [at 15.8 µM]
7 | CC(=O)N(CC(O)CN(C(C)=O)c1c(I)c(C(=O)NCC(O)CO)c(I)c(C(=O)NCC(O)CO)c1I)c1c(I)c(C(=O)NCC(O)CO)c(I)c(C(=O)NCC(O)CO)c1I (stereo not drawn) | inactive | –
8 | CC(C)O | inactive | –
9 | CN1CCN(c2c(F)cc3c(=O)c(C(=O)O)cn(CCF)c3c2F)CC1 | inactive | –
10 | Cc1nnc(SCC2=C(C(=O)O)N3C(=O)[C@@H](NC(=O)Cn4cnnn4)[C@H]3SC2)s1 | inactive | –
11 | CCCCc1ccc2nc(NC(=O)OC)[nH]c2c1 | inactive | –
12 | Oc1ccccc1C=NCc1ccccc1 | inactive | –
13 | NC/C=C/C(=O)O | inactive | –
14 | COc1ccccc1N1CCN(CCCNc2cc(=O)n(C)c(=O)n2C)CC1 | inactive | –
15 | CS(=O)(=O)c1ccc([C@@H](O)[C@@H](CF)NC(=O)C(Cl)Cl)cc1 | inactive | –
16 | Cc1cc(NS(=O)(=O)c2ccc(N)cc2)nc(C)n1 | inactive | –
17 | CCC(=O)O[C@]1(C(=O)SCF)[C@H](C)C[C@H]2[C@@H]3C[C@H](F)C4=CC(=O)C=C[C@]4(C)[C@@]3(F)[C@@H](O)C[C@@]21C | inactive | –
18 | FC(F)(F)C(F)(F)C(F)(F)C(F)(F)C(F)(F)C(F)(F)C(F)(F)C(F)(F)Br | inactive | –

— PubChem BioAssay (Tox21)
